Screens as filed in PubChem BioAssay.
Pf apPOL block – Pf-apPOL DNA polymerase inhibition; 210,000 tested, 0.25% active; inhibition, % at 10 µM; Recombinant Pf-apPOL, molecular beacon fluorescence, 1.5 h; AID 1794808
mHTT-CaM PPI inh – inhibitors of human mutant huntingtin-calmodulin interaction; AlphaScreen His-mHTT/GST-CaM binding, luminescence; inhibition, % at 15 µM; P42858; 190,000 tested, 3.6% active;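 further: 0% = both proteins with DMSO and 100% = one protein alone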
Starred values were filed as active, the others as inactive; · = not tested or not shown. Sampled rows, rich in hits. Any-hit rate of the full collection: about 3.5%. No stated cut-off is given here; in the data, active means inhibition above about 50%; inactive means the rest.

SMILES	Pf apPOL block	mHTT-CaM PPI inh
COc1ccc(C(=O)Nc2nc(CC(=O)NCc3cccs3)cs2)cc1	-1.3	1.2
COc1ccc(NC(=O)CSc2nc3nc(C)c(Cc4ccccc4C)c(C)n3n2)cc1OC	-7.7	55.0*
COc1ccc(/C=C2\C(=O)Nc3ccc(Br)cc32)cc1	-3.1	48.0
CCC(C(=O)Nc1cc(F)c2nc(N3CCOCC3)ccc2c1)c1ccccc1 (stereo unspecified)	2.5	-14.6
COc1ccc(-c2csc(=Nc3ccc(Cl)cc3)n2CCCO)cc1F	0.4	76.0*
COc1ccc(C2=NC3(CCCCC3)N(CC(=O)Nc3ccc(F)c(F)c3)C2=O)cc1	-6.0	98.1*
O=C(c1ccc(S(=O)(=O)N2CCOCC2)cc1)N1CCCCC1	-11.5	-1.8
O[C@H]1CN(CC2CCCCC2)[C@@H](c2ccc(Cl)cc2)C[C@@H]1n1cc(-c2ccc(F)cc2)nn1	2.3	15.9
CC(C)OC(=O)Cn1cnc2c(-c3cccc(F)c3)csc2c1=O	-4.4	-22.6
Oc1c(CN2CCCCC2)cc(CN2CCCCC2)nc1-c1ccccc1	1.4	7.4
O=C(Nc1nc(-c2nc3ccccc3s2)cs1)c1ccno1	5.1	-8.0
CCCN1CC=C2C(C#N)=C(N)C(C#N)(C#N)C(c3ccc(-c4ccccc4)cc3)C2C1 (stereo unspecified)	-6.3	63.0*
COc1ccc2nc(-c3ccc(OC)c(NC(=O)CC4CCCC4)c3)cn2n1	-12.4	-10.2
COc1cc(C2C(C#N)=C(N)N(c3cccc([N+](=O)[O-])c3)C3=C2C(=O)CCC3)cc(OC)c1OC (stereo unspecified)	85.1*	1.0
COc1ccc2oc(=Nc3ccc(C#N)cc3)c(C(=O)NC(C)=O)cc2c1	-2.3	4.0
O=S(=O)(Cc1ccccc1)Nc1nc2ccccc2s1	2.7	0.0
COc1ccc(Cl)cc1C1=N/C(=C/c2ccco2)C(=O)O1	-0.5	0.0
Cc1ccccc1-n1cc2c(c1-c1ccccc1)c(=O)n(C)c(=O)n2C	2.3	6.0
Cc1ccc(-c2ccc(C=O)o2)c(Br)c1	-7.3	-8.1
OCCCNc1nc(-c2ccccc2Cl)c2cc(Br)ccc2n1	-3.9	51.0*
Cc1ccc(C)c(Cc2c(C)nc(C)nc2N2CCN(C(=O)C3CCOC3)CC2)c1 (stereo unspecified)	3.4	38.0
Cc1cc(C)c(Nc2ncnc(N)c2[N+](=O)[O-])c(C)c1	-2.6	0.0
N#CC1=C(N)C(C#N)(C#N)C(c2ccc(O)cc2)C2CCCC=C12 (stereo unspecified)	-4.3	-3.0
O=C(NCCc1c[nH]c2ccccc12)c1cc2nc(-c3ccco3)cc(C(F)(F)Cl)n2n1	-2.3	76.0*
CCC1=NN(C(=O)c2ccc(Br)cc2)C(O)(c2ccccc2)C1 (stereo unspecified)	5.0	36.0
SMILES	Pf apPOL block	mHTT-CaM PPI inh
O=C1c2cccc(N3CCOCC3)c2C(=O)c2cccc(Cl)c21	-71.3	84.0*
O=C(NN1C(=O)c2ccccc2C1=O)c1ccn[nH]1	-4.2	-1.9
Cc1ccc(C)n1-c1ccc(Cl)cc1O	-7.8	92.8*
CN(C)c1ccc(NC(=O)Nc2cn(C)c3ccccc23)cc1	1.5	55.6*
O=[N+]([O-])c1cc(Cl)ccc1Sc1ccccc1	7.1	·
COc1ccc(-c2[nH]ncc2Oc2ccccc2)c(O)c1	-9.0	35.0
Cc1ccc(C)c(N2CCC(C(=O)Nc3cccc(C(F)(F)F)c3)C2=O)c1 (stereo unspecified)	-3.9	78.7*
COc1ccc(C2=CC(c3cccc(Br)c3)n3nc(CCCO)nc3N2)cc1OC (stereo unspecified)	-5.5	53.0*
CCOc1cccc2c1OC(c1ccc(OC)cc1)N1N=C(c3ccc(C)o3)CC21 (stereo unspecified)	-14.5	81.0*
O=C(C1CCC1)N1CCc2sc(S(=O)(=O)NCc3ccc(Cl)cc3)cc2C1	-5.1	0.4
COC(=O)CNC(=O)N1CC2CCCN2c2ccccc21 (stereo unspecified)	0.2	7.5
Cc1ccc(C(=O)N2CCC(CCNS(=O)(=O)c3cccc(C)c3)CC2)cc1	1.1	44.4
O=S(=O)(NCc1ccc(-c2csnn2)cc1)c1ccc(F)c(Cl)c1	-7.1	·
CC1C(=O)N(c2cccc(F)c2)CCN1C(=O)c1cccc(Br)c1 (stereo unspecified)	1.6	-8.6
O=C(Cc1cccc(F)c1)N1CCC(n2nc(-c3ccsc3)ccc2=O)CC1	-3.8	34.8
Cc1ccc2sc(N(CCCn3ccnc3)C(=O)c3ccc4c(c3)OCCO4)nc2c1C	-5.7	58.4*
O=C(NCc1n[nH]c(=O)c2ccccc12)c1cc(-c2ccco2)[nH]n1	77.6*	30.7
COC(=O)C1=C(N)Oc2cc(C)oc(=O)c2C1c1cccc(Cl)c1 (stereo unspecified)	-6.6	0.3
CC(C)(C)N=C1Nc2ncccc2NC12CCCN(C(=O)Cc1cccnc1)C2 (stereo unspecified)	-3.4	4.6
COCCC1CCN(C(=O)c2ccccc2Br)CC1	-4.3	-5.4
Cc1ccc(-n2cc(C(=O)N3CCCC3)c3ccccc3c2=O)cc1C	-6.3	10.0
CN1C(=O)c2cccnc2Sc2cc(C(=O)NCc3ccc(F)cc3)ccc21	-5.2	-8.2
CCc1nnc(N2C(=O)c3ccc(C(=O)O)cc3C2=O)s1	-2.6	-2.0
OCCn1c(-c2ccc(F)cc2)csc1=Nc1cccc(Cl)c1	-2.2	98.0*
Cc1c(C(=O)N2CCN(C)CC2)c(C2CC2)nn1-c1ccc(Cl)c(Cl)c1	-3.2	56.4*
SMILES	Pf apPOL block	mHTT-CaM PPI inh
C=CCOc1ccc(/C=C2\SC(=N)N(c3nccs3)C2=O)cc1OCC	-78.8	74.0*
NC(=S)NN=Cc1ccc([N+](=O)[O-])s1	0.5	·
COc1ccc(N2CCN(C(=O)c3cn4cccc(C)c4n3)CC2)cc1	-4.0	4.1
Cc1ccc(C2CC(c3cccs3)=NN2C(=O)CN(C)C(=O)C2CCCC2)cc1 (stereo unspecified)	-0.9	60.8*
Cc1ccc(F)cc1S(=O)(=O)NCCC1CCN(C(=O)c2ccc(F)cc2)CC1	-1.8	34.4
Cc1ccc2c(Nc3ccc(C)c(F)c3)c(-c3nc(C)no3)cnc2n1	-2.4	10.6
CCOc1ccc(/C=C/C(=O)Nc2ccc(Cl)cn2)cc1	3.7	18.0
COc1cccc(C2C=C(c3ccc(C)cc3)Nc3ncnn32)c1 (stereo unspecified)	-5.2	18.0
COc1ccccc1N1CCN(S(=O)(=O)c2ccc(Br)cc2C)CC1	-10.1	-11.5
COc1ccccc1Nc1cc(C(=O)N2CCSCC2)nc2ccc(C)cc12	-3.1	8.7
O=C1C=CC2=C3c4cc(O)c(O)cc4CC3(O)COC2=C1O (stereo unspecified)	50.2*	·
CC(=O)c1ccc(N2CCN(C(=O)c3ccc(F)cc3F)CC2)c(F)c1	-2.3	0.7
